UHRF1 binding = blocks human UHRF1 binding to methylated DNA; UHRF1 binding to methylated oligo, TR-FRET; inhibition, % at 4.4 µM; actives 0.75% (n = 370,000); AID 687016; in the data active means inhibition above about 21%;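 further: UHRF1 SRA domain binding a hemimethylated CpG hairpin DNA probe; 0% = median of test compound wells and 100% = reference inhibitor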
PLC-gamma1 inh = blocks human PLC-gamma1 enzyme activity. AID 720700. actives 0.84% (n = 370,000). purified PLC-gamma1, fluorogenic substrate, fluorescence. inhibition, % at 12.2 µM; in the data active means inhibition above about 9.5%
MBD2 DNA inh = MBD2-methylated oligo binding inhibition. Q9UBB5. TR-FRET, MBD2 binding to methylated oligonucleotide. inhibition, % at 4.4 µM. actives 0.31% (n = 370,000); in the data active means inhibition above about 13%
LEDGF integ inh = blocks HIV-1 LEDGF/p75-dependent DNA integration; actives 0.64% (n = 370,000); TR-FRET IN-LEDGF/p75 DNA integration, Eu/Cy5; inhibition, % at 3.7 µM;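 active means inhibition above the screen-wide mean plus 3 SD, cut at about 13% in these data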;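 further: signal is the Cy5 over europium emission ratio at 671 and 618 nm; 0% = plate median of compound wells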
PLCb3 inh = inhibitors of human phospholipase C beta3. inhibition, % at 12.2 µM. Purified PLC-beta3, fluorogenic substrate, fluorescence. actives 0.18% (n = 370,000);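 further: 0% = median of compound wells on plate and 100% = full blocker control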
PLCg1 ctr = inhibits human PLC-gamma1 in PLC-beta3 counter-screen | inhibition, % at 12.3 µM | AID 743258 | purified PLC-gamma1, fluorogenic substrate, fluorescence | shares compounds with PLC-gamma1 inh | actives 3.1% (n = 3,300); in the data active means inhibition above about 9.5%
PLCb3 confirm = human PLC-beta3 inhibition, confirmation; shares compounds with PLC-gamma1 inh; inhibition, % at 12.3 µM; purified PLC-beta3, fluorogenic substrate fluorescence; actives 1% (n = 3,300)
Active calls of the source: *; . = no result shown; ! = not confirmed by another sample. Most compounds without a hit are left out; they make up all but 2.3% or so of the library. Unless noted, no stated cut-off is given here; in the data, active means inhibition above about 11%; inactive means the rest.

SMILES	UHRF1 binding	PLC-gamma1 inh	MBD2 DNA inh	LEDGF integ inh	PLCb3 inh	PLCg1 ctr	PLCb3 confirm
N#CCC[C@@H]1CC[C@]2(CCCN(C(=O)c3cccnc3)C2)O1	-1	1	-3	0	4	.	.
COc1ccc(CN2CCC(CNC(=O)Nc3ccc(Cl)cc3)CC2)cc1	2	2	5	-1	1	.	.
COc1ccc(C)c(NC(=O)[C@@H]2CCCN2S(=O)(=O)c2cccc3cccnc23)c1	-3	2	-1	1	0	.	.
CCOC(=O)C1CCN(C(=O)c2cccc(C(=O)N3CCC(C(=O)OCC)CC3)c2)CC1	4	2	4	5	3	.	.
CCN(CC)S(=O)(=O)c1ccc2c(c1)c(=O)c(C(=O)NCc1cccs1)cn2C	1	9.6*	0	4	4	-4	-5
COC(=O)C[C@@H]1CC[C@H]2[C@@H](COc3ccc(NC(=O)c4ccc(Cl)cc4)cc3C(=O)N2C)O1	2	12*	8	-1	-51	0	2
COc1ccccc1C(CCNCc1ccc(N(C)C)cc1)c1ccc(OC(C)C)cc1 (centres undefined)	-2	10*	-3	4	-3	1	5
COc1ccc2c(c1)CN1CN(Cc3ccccc3)S(=O)(=O)CC21 (centres undefined)	-5	-11	-4	0	-15	.	.
Cc1ccccc1CS(=O)(=O)Cc1ccc(C(=O)Nc2ccccc2C)o1	0	1	-2	2	1	.	.
Cc1ccccc1Cn1cc(CN2[C@@H](C)COc3cc(Br)ccc3S2(=O)=O)nn1	-2	2	1	2	1	.	.
COc1ccc(CC(=O)NCC2CCCN(Cc3cc(OC)cc(OC)c3)C2)cc1 (centres undefined)	4	13*	-1	4	1	-5	-4
C=CC(=O)NC1CCCCN(CC)C1=O (centres undefined)	4	4	8	2	-4	.	.
COc1ccc(C(=O)Nc2cccc([N+](=O)[O-])c2)cc1Br	2	1	3	1	11*	5	0
Cc1nnsc1NC(=O)OCc1ccc(Cl)cc1Cl	5	8	3	2	8	.	.
C=Cc1ccc(C(=O)Nc2nnc(-c3cccnc3)s2)cc1	2	-5	3	-1	-5	.	.
Cc1ccccc1NS(=O)(=O)c1ccc(C)c(NS(C)(=O)=O)c1C	5	9.9*	6	3	-1	2	0
CCOC(=O)c1cnn(-c2nc(C)cc(C)n2)c1N	2	10*	0	-2	5	-2	-1
CSc1ccc(C=Nn2c(-c3cc(C)[nH]n3)n[nH]c2=S)cc1	1	-5	-7	0	-2	.	.
O=S(=O)(N1CCOCC1)N1CCCN(S(=O)(=O)N2CCOCC2)CC1	0	11*	-1	-2	6	0	4
O=C(N/N=C/c1cccs1)c1cnccn1	2	2	-2	1	-1	.	.
O=C(NCCc1ccccn1)c1cccc(S(=O)(=O)N2CCCCCC2)c1	3	15*	3	-5	14*	0	1
O=C(/C=C/c1ccco1)N1CCc2ccccc21	-2	3	-1	4	-5	.	.
O=C(O)c1cccc(Nc2cc(Cl)c3nonc3c2[N+](=O)[O-])c1	-2	13*	-16	4	3	-1	2
Clc1cc(Cl)c2nc(N3CCCC3)sc2c1	6	12*	2	-11	-1	-7	-7
O=C(/C=C/c1cccs1)Nc1ccc([N+](=O)[O-])cc1	-1	12*	-5	2	5	5	6
SMILES	UHRF1 binding	PLC-gamma1 inh	MBD2 DNA inh	LEDGF integ inh	PLCb3 inh	PLCg1 ctr	PLCb3 confirm
Cc1ccc(NC(=O)C2CCCN(S(=O)(=O)c3ccc4c(c3)oc(=O)n4C)C2)nc1 (centres undefined)	4	9.8*	-2	5	5	-5	-2
O=C1OC[C@H]2CCCC[C@@H](CO)ON12	-1	9.6*	-7	5	2	0	0
N/C(CSc1ncccc1C(F)(F)F)=N\O	6	9.8*	1	2	-2	1	4
O=C(COC(=O)c1n[nH]c2ccccc12)Nc1ccc(S(=O)(=O)N2CCCC2)cc1	-2	11*	-3	-1	5	2	-1
Nc1nc(Nc2ccccc2F)nc(NCc2ccco2)c1[N+](=O)[O-]	5	13*	7	4	-6	-2	-2
CCOc1ccccc1NC(=S)N(CCCN1CCOCC1)Cc1cn(C)c2ccccc12	5	14*	-4	-2	-4	-2	2
CCn1c2c(c(C)cc1=O)C(=O)CC(C)(C)C2	0	0	2	0	-1	.	.
CCOC(=O)c1sc(NC(=O)CCCCl)nc1C	0	9.8*	2	-1	5	-1	-2
Cc1ccc(-c2csc(NC(=O)c3cccc(C)c3)c2C(=O)O)cc1	8	-121	-1	-1	-184	.	.
O=C(CCc1nc(-c2ccccc2F)no1)NCCN1CCOCC1	2	4	3	1	14*	-14	3
Cc1ccc2c(c1)c(N=Nc1cccc(C(=O)O)c1)c(O)n2C	4	13*	-3	-3	1	-8	-8
O=C(c1ccc2c(c1)C(=O)N(CCCO)C2=O)c1ccc2c(c1)C(=O)N(CCCO)C2=O	1	2	0	2	3	.	.
COCCCNC(=O)C[C@H]1C[C@@]2(C(=O)OC)C(=C[C@H](C(C)C)O[C@@H]2C2CC2)N(CCc2ccc(OC)c(OC)c2)C1=O	0	6	-2	7	2	.	.
NC1=NC(=O)/C(=C/c2cccs2)S1	-6	15*	-14	4	2	2	3
COc1ccc(NC(=O)NC2CCN(S(=O)(=O)c3ccc(F)cc3)CC2)cc1OC	3	0	-2	3	2	.	.
Cn1c(CC(=O)Nc2ccccc2)n[nH]c1=S	2	0	1	0	-6	.	.
Cc1ccc(-c2nn(-c3ccccc3)cc2C(=O)Nc2ccc(C)c(S(=O)(=O)N3CCOCC3)c2)cc1	2	9.6*	4	-1	4	-5	-9
CN(C(=O)CCn1nnc(-c2cccs2)n1)C1CCCCC1	0	0	0	2	-2	.	.
CS(=O)(=O)N(CC(=O)Nc1ccccc1C(=O)N1CCOCC1)c1ccc2c(c1)OCO2	18	-2	10	-1	-1	.	.
COCCCNC(=O)C[C@H]1C[C@@]2(C(=O)OC)C(=C[C@H](C(C)C)O[C@@H]2C2CC2)N(Cc2ccc(Cl)cc2Cl)C1=O	5	10*	-1	7	5	2	-8
COc1ccccc1-c1c(C)nn2c(N3CCCCCC3)cc(C)nc12	-1	-87	-2	-2	-105	.	.
COCCCNC(=O)C[C@H]1C[C@@]2(C(=O)OC)C(=C[C@H](C3CCCC3)O[C@@H]2C)N(CCC2=CCCCC2)C1=O	1	-3	9	-3	-2	.	.
O=S(=O)(Nc1nc2ccccc2s1)c1cc(F)ccc1F	1	9.5*	-6	5	-1	-7	-3

Screening data from PubChem.
